Hits are enriched below; roughly 2.3% of the tested compounds scored in any of these assays.
TMEM16A act – TMEM16A chloride channel activators or potentiators, primary screen, cell-based, HTS; HEK293 TMEM16A/YFP-H148Q/I152L, iodide quench fluorescence; active compounds read low; Anoctamin-1 (Mus musculus), Q8BHY3; AID 623877, 2012; B-score at 10 µM; 0.3% of 340,000 active;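 active = fluorescence-ratio B-score plate-corrected deviation score at least 3 library SD below zero, with starting fluorescence score within 5 deviations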;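 also: channel opened by trigger with iodide after compound preincubation; score built on the fluorescence ratio of max minus min over baseline; more negative score means more quench and so TMEM16A activation or potentiation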
TMEM16A inh – TMEM16A chloride channel inhibitors, primary screen, cell-based, HTS | normalized B-score (activity score, 25-100; higher = stronger inhibition) at 10 µM | AID 588511, 2011 | 1.2% of 310,000 active | HEK293 TMEM16A/YFP iodide influx fluorescence, ionomycin;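 active = ratio plate-corrected score three or more library SD toward inhibition, starting fluorescence score within five deviations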;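 also: score derived from kinetic fluorescence span divided by baseline fluorescence per well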
CHT allo act – CHT positive allosteric modulators, primary screen, cell-based, membrane potential dye, choline EC20; B-score at 10 µM; 0.49% of 310,000 active; High affinity choline transporter 1 (Homo sapiens), Q9GZV3; CHT-expressing cells; active compounds read high; LV-AA mutant CHT in HEK293 cells;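 active = initial fluorescence not abnormally high and integrated response B-score, plate-corrected, over 3 SD above library mean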
Target sequence (Q9GZV3 whole entry, looked up): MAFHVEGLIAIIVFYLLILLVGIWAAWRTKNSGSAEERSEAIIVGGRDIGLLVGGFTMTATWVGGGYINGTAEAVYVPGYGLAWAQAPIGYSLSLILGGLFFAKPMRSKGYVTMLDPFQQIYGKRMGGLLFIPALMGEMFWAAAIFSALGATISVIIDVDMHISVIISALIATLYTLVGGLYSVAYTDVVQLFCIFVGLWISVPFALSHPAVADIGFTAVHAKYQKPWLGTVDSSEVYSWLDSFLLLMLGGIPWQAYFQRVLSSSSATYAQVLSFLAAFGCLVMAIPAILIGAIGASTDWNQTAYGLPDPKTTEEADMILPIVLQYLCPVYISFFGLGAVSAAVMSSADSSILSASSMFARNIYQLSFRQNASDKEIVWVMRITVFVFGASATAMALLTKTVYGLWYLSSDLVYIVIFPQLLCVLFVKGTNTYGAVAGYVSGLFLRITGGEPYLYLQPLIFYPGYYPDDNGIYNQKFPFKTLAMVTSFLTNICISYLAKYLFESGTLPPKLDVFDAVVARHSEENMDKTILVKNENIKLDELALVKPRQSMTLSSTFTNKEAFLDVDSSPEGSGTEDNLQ
CHT block – inhibitors of human choline transporter CHT | AID 488975, 2010 | CHT-expressing cells, membrane potential dye, choline response; active compounds read low | B-score at 10 µM | High affinity choline transporter 1 (Homo sapiens), Q9GZV3 | 0.86% of 310,000 active;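 active = B-score over 3 SD under the library average, and starting fluorescence ratio not unusually high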;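 also: choline stimulus applied at its EC90 after an EC20 pre-addition; B-score computed on integrated fluorescence ratio after choline addition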
CHT activ conf – CHT activators, confirmation, cell-based, membrane potential dye, duplicate; shares compounds with CHT allo act; CHT-expressing cells, membrane potential dye fluorescence (FDSS); % of choline EC20–EC90 response window; HEK293 expressing CHT LV-AA mutant; choline added at its EC20; activation, % at 10 µM; 91% of 2,500 active; AID 504833, 2011;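 active = primary screen active, with duplicate mean activation above negative control mean plus 3 SD, cut at about 11% in these data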
HEK293 MP dye – membrane potential response in parental HEK293 cells, counter-screen for CHT activator project, cell-based, membrane potential dye; ratio readout change at 10 µM, hits read low; membrane potential dye fluorescence (FDSS); measured after EC20 choline addition; AID 623908, 2012; 62% of 2,500 active; shares compounds with CHT allo act;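 active = duplicate-averaged ratio beyond 3 SD from buffer wells, up or down, though filed actives are nearly all decreases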
The depositor's hits bear a star; i = inactive; · = not tested or not shown.

SMILES	TMEM16A act	TMEM16A inh	CHT allo act	CHT block	CHT activ conf	HEK293 MP dye
CC[n+]1ccc(C)c2cc(SC(F)(F)F)ccc21	i	i	6.9*	i	33*	-52*
CC(=O)c1cccc(NC(=O)c2cc3ccccn3n2)c1	i	i	i	i	35*	-27*
COc1ccc(CCN(Cc2cc3cc(C)c(C)cc3nc2Cl)C(=O)C2CC2)cc1	i	i	9.2*	i	-4	i
Cc1c(OCC(=O)NCc2cccnc2)ccc2c3c(c(=O)oc12)CCCC3	i	i	i	i	·	·
COc1ccc(CNC(=O)CCC2N=C3c4ccccc4N=C(SCC(=O)NCC4CCCO4)N3C2=O)cc1 (stereo not given)	i	i	i	i	·	·
Cc1cccc(-c2cnn(-c3cccc([N+](=O)[O-])c3)c2N)c1	i	i	i	i	·	·
CC1=Nc2ccc(C)c3nc(C)cc(c23)N1c1ccc(C)cc1	i	i	8.5*	i	42*	-60*
CCCc1nc2c(C)cc(C)cc2c(N)c1CC	i	i	7.1*	i	44*	-38*
COC1=C(Nc2ccc(O)cc2)C(=O)c2ccccc2C1=O	i	i	i	i	29*	-78*
Cc1cc(NC(=O)c2cc(-c3ccc(OC(C)C)cc3)nc3ccccc23)no1	i	i	i	i	·	·
Cn1c(-c2ccc3ccccc3n2)[n+](C)c2ccccc21	i	i	i	i	·	·
CCC(C)[C@H](NS(=O)(=O)c1ccc(C)cc1)C(=O)N1CCC(C(=O)N2CCC(C(=O)OC)CC2)CC1 (stereo not given in full)	i	i	i	i	·	·
COC1=C(Nc2ccc(OC)cc2)C(=O)c2ccccc2C1=O	i	i	6.5*	i	12*	-65*
CN=C(Cc1ccccc1)C1=C(O)CC(C)(C)CC1=O	i	i	i	i	·	·
Cc1cccn2c(=O)c3cc(C(=O)NCc4ccco4)c(=N)n(CCc4ccccc4)c3nc12	i	i	i	i	22*	-31*
CC12CCC(=O)N1C(C(=O)NNC(=O)COc1cccc(C(F)(F)F)c1)CS2 (stereo not given)	i	i	i	i	·	·
CC(Nc1nc(N2CCNCC2)nc2ccccc12)c1ccccc1 (stereo not given)	i	i	7.1*	i	44*	-52*
COc1ccc(-c2c[n+]3c(n2-c2ccc(C)cc2)CCCCC3)cc1	i	25*	12*	i	13*	i
C#CCOCCOCCOCCNc1nc(N2CCN(C(=O)Cn3cc(CC(C)O)nn3)CC2)nc(N2CCN(C(=O)[C@H](CCCCN)n3cc(CC(C)O)nn3)CC2)n1 (stereo not given in full)	i	·	·	·	·	·
CN(C)c1cccc2c(/C=N/O)ccc(N(C)C)c12	i	i	i	i	50*	-41*
Cc1nc2c3cc(Cl)ccc3n(CCN3CCOCC3)c2s1	i	i	i	i	15*	i
CN(C)c1cccc2c(C=C(C#N)C#N)ccc(N(C)C)c12	i	i	11*	i	57*	-73*
CCOc1ccc(NC(=O)C2CC(=O)N(CCc3ccc(OC)c(OC)c3)C2)cc1OCC (stereo not given)	i	·	·	·	·	·
Cc1noc(C)c1COC(=O)c1cc(=O)[nH]c2ccccc12	i	i	i	i	·	·
CCN(CC)S(=O)(=O)c1ccc(S(=O)(=O)NCC2CCCO2)cc1 (stereo not given)	i	i	i	i	·	·
SMILES	TMEM16A act	TMEM16A inh	CHT allo act	CHT block	CHT activ conf	HEK293 MP dye
Cc1ccnc(NS(=O)(=O)c2ccc(NS(=O)(=O)c3ccc([N+](=O)[O-])cc3)cc2)n1	i	i	i	i	·	·
O=C(N/N=C/c1cc(Br)ccc1O)c1ccncc1	i	i	i	i	·	·
CCN(CC)CCCNc1nc(CN2CCOCC2)nc2sc3c(c12)CCC3	i	i	7.7*	i	59*	-57*
COc1ccc(-c2nnc(SC(C)C(=O)NCc3ccc4c(c3)OCO4)n2Cc2ccco2)cc1 (stereo not given)	i	i	16*	i	62*	i
Cc1c(O)ccc(C(=O)COc2ccc(F)cc2)c1O	i	i	i	i	·	·
Cc1ccc(C(=O)C(C)OC(=O)CCN2C(=O)C3C4C=CC(C5CC45)C3C2=O)cc1 (stereo not given)	i	i	i	i	·	·
N#Cc1nc(COc2ccc(F)cc2)oc1N1CCN(Cc2ccccc2)CC1	i	i	7.7*	i	31*	i
Cc1cccc(CN2CCC(CNC(=O)CSc3cc(=O)n(C)c4cc(Cl)ccc34)CC2)c1	i	i	6.4*	i	21*	i
Cc1cc2nc(C)n(CCCN)c2cc1C	i	i	8.4*	i	69*	-73*
Cc1ccc(Cn2c(SCCN3CCCCC3)nc3c2c(=O)[nH]c(=O)n3C)cc1	i	i	6.5*	i	53*	-50*
CCOCCCNc1ncnc2c1[nH]c1ccccc12	i	i	i	i	·	·
O=C(NCCCN1CCCC1=O)C(=O)NCC1OCCCN1S(=O)(=O)c1cc(F)ccc1F (stereo not given)	i	i	i	i	·	·
O=S(=O)(NCc1c(Cl)cccc1Oc1ccccc1)c1ccc(F)cc1	i	i	i	i	1	i
CN1CCN(c2c(F)cc3c(=O)c(C(=O)O)cn4c3c2SCC4)CC1	i	i	9.9*	i	23*	-69*
O=S(=O)(c1ccccc1)N1CCN=C1SCc1ccc(Cl)c(Cl)c1	i	i	i	i	·	·
CCOC(=O)C1CCCN(c2c(NCCC(C)C)c(=O)c2=O)C1 (stereo not given)	i	i	i	i	·	·
CN1Cc2c(N3CCOCC3)nc3sc(C#N)c(N)c3c2CC1(C)C	i	i	i	i	50*	-55*
O=c1c([N+](=O)[O-])cccn1Cc1cccc(Br)c1	i	i	i	i	·	·
COc1ccc(CNC(=O)[C@H](C)NC(=O)C2CCN(C(=O)[C@@H](N)Cc3ccccc3)CC2)cc1	i	i	i	i	·	·
COc1ccc(OC)c(CNc2nc3ccccc3n2CCN2CCCCC2)c1	i	i	i	i	34*	i
CC(C)C(=O)N1CCN(c2ccccc2NC(=O)c2cccc(Cl)c2)CC1	i	i	6.6*	i	18*	i
CN1CCN(c2ccc(Cl)cc2NC(=O)C2COc3ccccc3O2)CC1 (stereo not given)	i	i	i	i	0	i
Cc1cccc(N2CCN(C(=O)CCS(=O)(=O)c3ccc4c(c3)NC(=O)CO4)CC2)c1C	i	i	i	i	·	·
